Here are results for 21 compounds from PubChem BioAssay (NCI).

SMILES strings stand for the structures. The panel holds about 79,000 compounds, 15% with a hit somewhere; the sample as a whole holds those more often. Unmarked numbers belong to inactive results. Activity calls are given as the source filed them. Cut-off read from the data, not from the text of the source: active = growth inhibition above about 70%; inactive = the rest.

Experiment [1] can be described thus: NCI Yeast Anticancer Drug Screen. Data for the rad50 strain (AID 155).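 Note: 0% = growth of vehicle-only cultures of the same strain.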 As to conditions: S. cerevisiae rad50 strain growth inhibition, active compounds read high; at 50.0 µM unless noted. In short, it runs like this:
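Yeast carrying a defined DNA repair defect were exposed to test compounds, and growth was compared with vehicle-treated controls to give percent inhibition.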

The nature of experiment [2]: NCI Yeast Anticancer Drug Screen. Data for the mec2-1 strain (AID 157). As to conditions: S. cerevisiae mec2-1 strain, active compounds read high; at 50.0 µM unless noted. In short, it runs like this: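 Readout is yeast growth inhibition, normalised to vehicle-treated controls, in the mec2-1 strain exposed to compound.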
The nature of experiment [3]: NCI Yeast Anticancer Drug Screen. Data for the sgs1 mgt1 strain (AID 161).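 Note: 0% = growth of cultures given vehicle only.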 As to conditions: S. cerevisiae sgs1 mgt1 strain, active compounds read high; at 50.0 µM unless noted. In short, it runs like this:
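Yeast cells carrying a defined DNA-repair defect were exposed to test compounds. Growth inhibition was measured relative to vehicle-treated controls.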

Experiment [4] is described as follows: NCI Yeast Anticancer Drug Screen. Data for the cln2 rad14 strain (AID 165).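 Note: 0% = growth equal to vehicle treated cultures.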 As to conditions: S. cerevisiae cln2 rad14 strain, active compounds read high; at 50.0 µM unless noted. In short, it runs like this:
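Relative to vehicle controls, growth inhibition of compound-treated cln2 rad14 yeast was recorded.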

Experiment [5] is described as follows: NCI Yeast Anticancer Drug Screen. Data for the bub3 strain (AID 167). As to conditions: S. cerevisiae bub3 mutant strain, active compounds read high; at 50.0 µM unless noted. In short, it runs like this:
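Compounds were applied to a genetically altered yeast strain carrying a cell-cycle control defect. Growth inhibition was scored against vehicle-treated controls.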

Experiment [6] can be described thus: NCI Yeast Anticancer Drug Screen. Data for the mlh1 rad18 strain (AID 175). Conditions: S. cerevisiae mlh1 rad18 strain growth inhibition, active compounds read high; at 50.0 µM unless noted. In short, it runs like this: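 Test agents were incubated with a yeast strain of defined genotype (DNA damage repair defect). Inhibition of growth was derived by comparison with vehicle-exposed cultures.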

`COc1cccc(C)c1NC(=O)NCCCl`: the growth inhibition was 17.6% in experiment [1]; 1.05% in experiment [2]; 13.2% in experiment [3]; -25.2% in experiment [4]; 12.1% in experiment [5]; 5.05% in experiment [6].

Take `ClC1CCC[N-]C1.ClC1CCC[N-]C1.[Cl][Pt+2][Cl]` (stereo unspecified): the growth inhibition in experiment [1] is -7.1%; in experiment [2], 4.95%; in experiment [3], -9.7%; in experiment [4], -28.6%; in experiment [5], -3.6%; in experiment [6] it was -3.55%.

On to `CN(C)C(=O)NN1CCCCCC1`, for which the growth inhibition is 7.25% in experiment [1]; 13.9% in experiment [2]; -14.2% in experiment [3]; -14.7% in experiment [4]; 13.3% in experiment [5]; -13.3% in experiment [6].

`CC(C)OC(=O)Nc1ccc(O)cc1`: the growth inhibition was 10.8% in experiment [1]; -6.7% in experiment [2]; -2.45% in experiment [3]; -19.4% in experiment [4]; -3.45% in experiment [5]; -5.7% in experiment [6].

Regarding `CC1CCCN1CCOC(=O)C(c1ccccc1)C1CCCC1` (stereo unspecified), the growth inhibition in experiment [1] was -4.65%; in experiment [2], 35.5%; in experiment [3], 32.1%; in experiment [4] it was -4.7%; in experiment [5] it was 3.3%; in experiment [6], 11.2%.

As to `CC1=Cc2cccc(C)c2C(=O)C1=O`, the growth inhibition in experiment [1] is 93.6% (active); in experiment [2] it was 95.2% (active); in experiment [3], 94.5% (active); in experiment [4], 92.8% (active); in experiment [5] it was 93.8% (active); in experiment [6], 93.2% (active).

With `S=c1[nH]nc(-c2ccccc2Cl)o1`, the growth inhibition in experiment [1] was -47.9%; in experiment [2] it was -17.7%; in experiment [3], -47.8%; in experiment [4] it was -21.2%; in experiment [5], -4.75%; in experiment [6], -66.2%.

Take `CC(=O)CCOC(=O)c1cc([N+](=O)[O-])cc([N+](=O)[O-])c1`: the growth inhibition was 13.2% in experiment [1]; -4.1% in experiment [2]; 14.4% in experiment [3]; 2.6% in experiment [4]; 16.9% in experiment [5]; 3% in experiment [6].

`O=C(O)c1nc2ccccc2nc1C(=O)O`: the growth inhibition was -27.9% in experiment [1]; -7.65% in experiment [2]; -13.4% in experiment [3]; -17.6% in experiment [4]; -7.95% in experiment [5]; -3.85% in experiment [6].

For the compound `S=c1nc[nH]c2[nH]cc(Br)c12`, the growth inhibition in experiment [1] is 11.6%; in experiment [2] it was -6.55%; in experiment [3], 2.5%; in experiment [4], -4.7%; in experiment [5] it was 3.75%; in experiment [6], 11.8%.

`OCC#CC#CCO`: the growth inhibition in experiment [1] is -3.7%; in experiment [2], -7.45%; in experiment [3], 8.75%; in experiment [4], -1.05%; in experiment [5] it was -15.8%; in experiment [6], -1.45%.

Consider `COc1ccc2nc3ccccc3c(NCCC[N+](C)(C)[O-])c2c1[N+](=O)[O-]`, for which the growth inhibition in experiment [1] was -6.4%; in experiment [2], -16.4%; in experiment [3], 3.45%; in experiment [4] it was -34.1%; in experiment [5], -13.1%; in experiment [6], -7.55%.

Regarding `COc1ccc(CCl)cc1OCc1ccccc1`, the growth inhibition was -33.7% in experiment [1]; -17.8% in experiment [2]; -16.7% in experiment [3]; -24.4% in experiment [4]; -14.7% in experiment [5]; -21.2% in experiment [6].

As to `COCCN=Cc1ccc(N(C)C)cc1`, the growth inhibition in experiment [1] is 4.35%; in experiment [2], -4.8%; in experiment [3], -3.05%; in experiment [4] it was -26.4%; in experiment [5] it was 7.45%; in experiment [6] it was 3.7%.

As to `C=CCn1c(=O)c2ccccc2[n+]2c(C)c(C(=O)OCC)sc12`, the growth inhibition in experiment [1] was -26.9%; in experiment [2], -16.2%; in experiment [3] it was -2.65%; in experiment [4], -14.5%; in experiment [5] it was 2.45%; in experiment [6] it was -19.6%.

In the case of `CC1(O)CC(=O)c2c(cc3ccc(-c4c5c(c(O)c6c(O)cccc46)C(=O)CC(C)(O)C5)c(O)c3c2O)C1` (stereo unspecified), the growth inhibition in experiment [1] is 54.1%; in experiment [2], 48.1%; in experiment [3], 35.5%; in experiment [4] it was 23.8%; in experiment [5], 19.7%; in experiment [6] it was 9.95%.

With `CCNc1ncnc2c1nnn2CC`, the growth inhibition was -5.55% in experiment [1]; -12.2% in experiment [2]; -15.8% in experiment [3]; -7.75% in experiment [4]; -27.4% in experiment [5]; 6.75% in experiment [6].

As to `O=C(C/C(=N/O)c1ccccc1)c1ccccc1`, the growth inhibition in experiment [1] was -14.7%; in experiment [2], -4.65%; in experiment [3], -8.5%; in experiment [4] it was 15.4%; in experiment [5] it was 5.35%; in experiment [6], -1.8%.

In the case of `CC(=O)Nc1cc(Cl)ccc1[N+](=O)[O-]`, the growth inhibition in experiment [1] is 8.95%; in experiment [2], 9.35%; in experiment [3] it was 27.9%; in experiment [4] it was 1.25%; in experiment [5], 17.4%; in experiment [6] it was 5.95%.

Regarding `O=C(N=C(Oc1ccccc1)Oc1ccccc1)N=C(Oc1ccccc1)Oc1ccccc1`, the growth inhibition in experiment [1] was 19.9%; in experiment [2], 9.15%; in experiment [3], 8.4%; in experiment [4], 20.3%; in experiment [5], 9.15%; in experiment [6], 36%.

Turning to `O=C(NCc1ccco1)Nc1ccccc1C(F)(F)F`, the growth inhibition in experiment [1] is 2.3%; in experiment [2], 0.2%; in experiment [3] it was 18.5%; in experiment [4] it was 19.6%; in experiment [5], 20.4%; in experiment [6], 17.1%.
